Assay results from the supplement of paper PMC10981050.
Where “and” joins values, the source holds several entries; their conditions need not be identical. Equal entries are not always repeated. Structures can show the parent of a compound that is named as a salt.

What was measured:
Assay in all cases: cell viability relative to vehicle control; higher = less cytotoxic
Settings in all cases: 10 µM
K562 = tested on: K562
Outline: (§1)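 Screening covered the Selleck bioactive, kinase and epigenetic probe libraries, less identity-inconsistent compounds, on CRISPR-edited mutant clones and isogenic wild-type clones of four leukaemia lines. Cells, at 2000 per well in 50 µL medium, received a single 10 µM acoustically dispensed dose. After 48 h the supernatant was removed and CellTiter-Glo luminescence was read. Viability was analysed in Genedata Screener as percent of the on-plate vehicle control.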

MARIMO = tested on: MARIMO
Outline: as §1

MOLM14 = tested on: MOLM14
Outline: as §1

OCI-AML2 = tested on: OCI-AML2
Outline: as §1

Compound	cell viability (K562; SRSF2 genotype: SRSF2 P95H/wt)	cell viability (K562; SRSF2 genotype: SRSF2 wt/wt) [%]	cell viability (MARIMO; SRSF2 genotype: SRSF2 P95H/wt) [%]	cell viability (MARIMO; SRSF2 genotype: SRSF2 wt/wt) [%]	cell viability (MOLM14; SRSF2 genotype: SRSF2 P95H/wt) [%]	cell viability (MOLM14; SRSF2 genotype: SRSF2 wt/wt) [%]	cell viability (OCI-AML2; SRSF2 genotype: P95H/wt) [%]	cell viability (OCI-AML2; SRSF2 genotype: wt/wt) [%]
CNCCc1ccccn1 [Betahistine 2HCl]	97.2% and 99.7%	95.5	88.7	102	90.6	99.8	89.3	101
CC(O)C(O)c1cnc2nc(N)[nH]c(=O)c2n1 (stereo not drawn) [6-Biopterin]	98.5% and 106%	108	104	107	109	106	104	104
COC(=O)c1ccc2c(c1)[nH]c1ncnc(NCCCN3CCCCC3)c12	78.5% and 68.9%	73.5	49.9	49	23.7	15.7	24.2	31
C#C[C@]1(OC(C)=O)CC[C@H]2[C@@H]3CCC4=C[C@@H](OC(C)=O)CC[C@@H]4[C@H]3CC[C@@]21C [Ethynodiol diacetate]	78.7% and 88.6%	80.7	51.5	46.5	63.6	78.8	30.3	36.3
Cc1cccc(-c2nn3c(c2-c2ccnc4ccc(C(N)=O)cc24)CCC3)n1	102% and 98%	99.2	104	103	99.7	96.1	108	108
OC[C@H]1O[C@@H](Oc2c(O)cc(O)cc2/C=C/c2ccc(O)cc2)[C@H](O)[C@@H](O)[C@@H]1O [Astragalus polyphenols]	91% and 89.8%	88.5	82.9	96.1	67.9	80.4	76.8	84.5
CC1(C)CC[C@]2(C(=O)O)CC[C@]3(CO)C(=CC[C@@H]4[C@@]5(C)C[C@H](O)[C@H](O[C@@H]6O[C@H](CO)[C@@H](O)[C@H](O)[C@H]6O)[C@@](C)(C(=O)O)[C@@H]5CC[C@]43C)[C@@H]2C1 [Tenuifolin]	102% and 96.9%	105	104	112	99.4	108	102	103
C[C@@H]1COCCN1c1cc(-c2ccnn2C)c2ccnc(-c3ccn[nH]3)c2n1	8.97% and 14.2%	10.6	17.3	26.6	19.1	9.25	15	17.1
COc1ccc(-c2coc3cc(O)cc(O)c3c2=O)cc1 [Biochanin A (4-Methylgenistein)]	97.6% and 85.7%	85.2	79.3	90	96.5	91.3	82.5	79.5
C[C@H](CCC(=O)NCCS(=O)(=O)O)[C@H]1CC[C@H]2[C@@H]3[C@H](O)C[C@@H]4C[C@H](O)CC[C@]4(C)[C@H]3C[C@H](O)[C@]12C [Taurocholic acid sodium salt hydrate]	110% and 102%	107	107	108	103	111	106	107
O=C(O)C[C@H](O)C[C@H](O)/C=C/c1c(C2CC2)nc2ccccc2c1-c1ccc(F)cc1 [Pitavastatin calcium (Livalo)]	37.4% and 50.7%	34.6	25.3	34.4	32.9	48.4	1.41	4.89
O=C(NNc1ccccc1)c1ccncc1	82.8% and 97.5%	77.1	91.1	101	93.5	89.5	92.7	97.9
COC(=O)c1ccc(O)c(C(=O)OC)c1 [Dimetghyl 4-Hydroxyisophthalate]	100% and 93.1%	99.4	95.2	98.7	97.3	100	90	96.6
CCCC(=O)Nc1cccc(NC(=O)c2ccccc2Br)c1	92.9%	95.5	97.8	96.5	102	100	95.7	95
CNC[C@H](O)c1cccc(O)c1 [Phenylephrine hydrochloride]	103% and 114%	109	104	104	101	109	106	103
N#Cc1c(NC(=O)c2cccc3ccccc23)sc2c1CCCC2 [JNK inhibitor IX]	16.2% and 37.1%	34.9	6.04	9.03	14.5	3.68	8.78	12.3
C[C@@H](c1ncncc1F)[C@](O)(Cn1cncn1)c1ccc(F)cc1F [Voriconazole]	102% and 99.5%	99	107	106	99.5	101	104	108
CCOC(=O)C=Cc1ccc(OC)cc1 [Ethyl 4-Methoxycinnamate]	86% and 83.2%	80	81.3	88.4	83.9	84.5	84.6	83.5
O=C(NOCC(O)CO)c1cc(Br)c(F)c(F)c1Nc1ccc(I)cc1F (stereo not drawn)	81.1% and 89.7%	83.2	41.3	37.3	50.1	36.6	40.6	45
C[C@@H]1CC[C@@]2(OC1)O[C@H]1C[C@H]3[C@@H]4CC=C5C[C@@H](O[C@@H]6O[C@H](CO)[C@@H](O)[C@H](O)[C@H]6O[C@@H]6O[C@@H](C)[C@H](O)[C@@H](O)[C@H]6O)CC[C@]5(C)[C@H]4CC[C@]3(C)[C@@]1(O)[C@@H]2C [Polyphyllin VI]	0.36% and 0.31%	0.44	4.95	0.84	0.85	0.55	0.28	0.33
Nc1nc(F)nc2c1ncn2[C@@H]1O[C@H](COP(=O)(O)O)[C@@H](O)[C@@H]1O [Fludarabine Phosphate (Fludara)]	105% and 112%	98.7	64.2	84.9	88.1	101	6.47	10.8

Compound	cell viability (K562; SRSF2 genotype: SRSF2 P95H/wt)	cell viability (K562; SRSF2 genotype: SRSF2 wt/wt) [%]	cell viability (MARIMO; SRSF2 genotype: SRSF2 P95H/wt) [%]	cell viability (MARIMO; SRSF2 genotype: SRSF2 wt/wt) [%]	cell viability (MOLM14; SRSF2 genotype: SRSF2 P95H/wt) [%]	cell viability (MOLM14; SRSF2 genotype: SRSF2 wt/wt) [%]	cell viability (OCI-AML2; SRSF2 genotype: P95H/wt) [%]	cell viability (OCI-AML2; SRSF2 genotype: wt/wt) [%]
O=C(Nc1cc(Cl)cc(Cl)c1O)c1c(O)c(Cl)cc(Cl)c1Cl [Oxyclozanide]	96% and 91.7%	97.8	97.2	108	99.1	103	102	99.9
O=C(Nc1ccccc1Br)N[C@@H]1CCN(c2ccc(C(F)(F)F)cn2)C1	88.5% and 90.8%	91.5	89.3	101	98.5	99.3	78.4	89.7
Cc1cc(-c2ccc(/N=N/c3ccc4c(S(=O)(=O)O)cc(S(=O)(=O)O)c(N)c4c3O)c(C)c2)ccc1/N=N/c1ccc2c(S(=O)(=O)O)cc(S(=O)(=O)O)c(N)c2c1O [Evans Blue]	66.2% and 64.2%	62.8	63.8	72.2	67.4	64.7	66.2	67.6
COC(=O)c1cc(OC)c(OC)c(OC)c1 [Methyl EudesMate]	103% and 105%	100	97.6	109	108	106	102	110
COc1cccc(-c2cc(F)ccc2C2Cc3nc(N)nc(C)c3C(=O)N2)n1 (stereo not drawn)	21.2% and 27.1%	24	29.6	24.7	1.82	3	15.3	19.9
CO/N=C(\C(=O)N[C@@H]1C(=O)N2C(C(=O)O)=C(CSC(=O)c3ccco3)CS[C@H]12)c1csc(N)n1 [Ceftiofur]	108%	103	110	109	97	108	112	105
CC(C)(C(=O)O)c1ccc(C(O)CCCN2CCC(C(O)(c3ccccc3)c3ccccc3)CC2)cc1 (stereo not drawn) [Fexofenadine HCl]	99.1% and 98.7%	101	95.9	103	100	101	94.1	110
CCC[C@@H]1C[C@@H](C(=O)N[C@@H]([C@H]2O[C@H](SC)[C@H](O)[C@@H](O)[C@H]2O)[C@H](C)Cl)N(C)C1 [Clindamycin HCl]	91.2% and 108%	102	94.1	99.9	96.5	108	83.9	85.3
CCCC(=O)O[C@]1(C(=O)COC(C)=O)CC[C@H]2[C@@H]3C[C@H](F)C4=CC(=O)C=C[C@]4(C)[C@@]3(F)[C@@H](O)C[C@@]21C [Difluprednate]	96.9% and 99%	99.4	102	100	91.2	92.1	109	107
O=C(Nc1cc(Cl)cc2c1[nH]c1cnccc12)c1cccnc1	89% and 95.7%	88.8	111	116	85.2	101	86.8	85.9
OCCOCCN1CCN(Cc2cccc(Oc3ccccc3)c2)CC1	97.6% and 99.2%	94	90	99.3	94.5	99.8	84	93.8
CC[C@@H]([C@H](C)O)n1ncn(-c2ccc(N3CCN(c4ccc(OC[C@@H]5CO[C@@](Cn6cncn6)(c6ccc(F)cc6F)C5)cc4)CC3)cc2)c1=O [Posaconazole]	55.7% and 75.6%	87	55.6	59	62.2	85.5	18.1	23.9
CC(=O)c1cc2c(o1)C(=O)c1ccccc1C2=O [Napabucasin]	0.4% and 0.37%	0.39	3.59	2.73	0.37	0.39	0.4	0.39
COc1cccc(-c2cc(=O)c3ccccc3o2)c1N	95.9% and 95.1%	95.6	69.9	61.9	99.5	109	73.1	58
C[C@H](CCC(=O)O)[C@H]1CC[C@H]2[C@@H]3[C@H](O)C[C@@H]4C[C@H](O)CC[C@]4(C)[C@H]3C[C@H](O)[C@]12C [Sodium cholate]	103% and 101%	94.5	88.2	96.6	89.8	93.4	88	96.5
COC1=CC(=O)c2ccccc2C1=O [2-Methoxy-1,4-naphthoquinone]	3.03% and 1.06%	18.6	46.3	48	31.2	17.5	36.9	38.8
C=CCc1ccc(O)c(-c2cc(CC=C)ccc2O)c1 [Magnolol]	85.6% and 95.6%	96.6	99.5	112	93.9	103	86.2	106
C[C@@H]1C(=O)O[C@H]2C[C@@]34[C@H]5C[C@@H](C(C)(C)C)[C@]36[C@@H](OC(=O)[C@@H]6O)O[C@@]4(C(=O)O5)[C@]21O [Ginkgolide A]	105% and 100%	97.8	101	106	105	103	106	95.5
O=C1c2c(O)cccc2C([C@@H]2O[C@H](CO)[C@@H](O)[C@H](O)[C@H]2O)c2cc(CO)cc(O)c21 (stereo partly drawn) [Aloin (Barbaloin)]	105% and 104%	98.5	105	102	109	104	98.1	102
Cn1c([N+](=O)[O-])cnc1COC(N)=O [Ronidazole]	95.1% and 89%	92.3	97.3	97.3	96	99.5	90.8	102
